{"source": "the supplement of paper PMC8728848", "binders": {"B1": {"name": "CVN-E41G (protein)", "chain": "MHHHHHHENLYFQSGNFSQACYNSAIQGSVLTSTCIRTNGGYNTSSIDLNSVIGNVDGSLKWQGSNFIETCRNTQLAGSSELAAECKTRAQQFVSTKINLDDHIAAIDGTLKYE"}}, "assay_in_all_cases": "glycan array binding signal (z-score within array); higher = stronger binding", "settings_in_all_cases": "glycan notation: IUPAC condensed, linker removed; mutation: E41G", "key": {"[1]": {"biological_target": "Fuc(a1-2)Gal(b1-3)GalNAc", "procedure,_shortened": "(§1)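 The Consortium for Functional Glycomics database supplied 3228 glycan arrays, of which those lacking an available protein sequence were dropped. The binding signal, a within-array Z-score, was averaged across arrays of the same protein sequence and across linkers. Negative scores can be read as non-binding.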"}, "[2]": {"biological_target": "Fuc(a1-2)Gal(b1-3)GlcNAc(b1-3)GalNAc", "procedure,_shortened": "as §1"}, "[3]": {"biological_target": "Fuc(a1-2)Gal(b1-3)GlcNAc(b1-3)[Fuc(a1-2)Gal(b1-3)GlcNAc(b1-6)]GalNAc", "procedure,_shortened": "as §1"}, "[4]": {"biological_target": "Fuc(a1-2)Gal(b1-3)GlcNAc6S", "procedure,_shortened": "as §1"}, "[5]": {"biological_target": "Fuc(a1-2)Gal(b1-3)[Fuc(a1-4)]GlcNAc", "procedure,_shortened": "as §1"}, "[6]": {"biological_target": "Fuc(a1-2)Gal(b1-4)GlcNAc6S", "procedure,_shortened": "as §1"}, "[7]": {"biological_target": "Fuc(a1-2)Gal(b1-4)[Fuc(a1-3)]GlcNAc(b1-2)[Fuc(a1-2)Gal(b1-4)[Fuc(a1-3)]GlcNAc(b1-4)]Man(a1-3)[Fuc(a1-2)Gal(b1-4)[Fuc(a1-3)]GlcNAc(b1-2)Man(a1-6)]Man(b1-4)GlcNAc(b1-4)GlcNAc", "procedure,_shortened": "as §1"}, "[8]": {"biological_target": "Fuc(a1-2)Gal6S(b1-4)Glc6S", "procedure,_shortened": "as §1"}, "[9]": {"biological_target": "Fuc(a1-2)[Gal(a1-3)]Gal(b1-4)Glc", "procedure,_shortened": "as §1"}, "[10]": {"biological_target": "Fuc(a1-2)[Gal(a1-3)]Gal(b1-4)GlcNAc(b1-2)Man(a1-3)[Fuc(a1-2)[Gal(a1-3)]Gal(b1-4)GlcNAc(b1-2)Man(a1-6)]Man(b1-4)GlcNAc(b1-4)GlcNAc", "procedure,_shortened": "as §1"}, "[11]": {"biological_target": "Fuc(a1-2)[Gal(a1-3)]Gal(b1-4)GlcNAc(b1-3)GalNAc", "procedure,_shortened": "as §1"}, "[12]": {"biological_target": "Fuc(a1-2)[GalNAc(a1-3)]Gal(b1-3)GlcNAc(b1-2)Man(a1-3)[Fuc(a1-2)[GalNAc(a1-3)]Gal(b1-3)GlcNAc(b1-2)Man(a1-6)]Man(b1-4)GlcNAc(b1-4)[Fuc(a1-6)]GlcNAc", "procedure,_shortened": "as §1"}, "[13]": {"biological_target": "Fuc(a1-2)[GalNAc(a1-3)]Gal(b1-4)GlcNAc(b1-3)Gal(b1-4)GlcNAc(b1-3)Gal(b1-4)GlcNAc", "procedure,_shortened": "as §1"}, "[14]": {"biological_target": "Gal(a1-3)Gal(b1-3)GlcNAc", "procedure,_shortened": "as §1"}, "[15]": {"biological_target": "Gal(a1-3)Gal(b1-3)[Fuc(a1-4)]GlcNAc(b1-2)Man(a1-3)[Gal(a1-3)Gal(b1-3)[Fuc(a1-4)]GlcNAc(b1-2)Man(a1-6)]Man(b1-4)GlcNAc(b1-4)GlcNAc", "procedure,_shortened": "as §1"}, "[16]": {"biological_target": "Gal(b1-2)Gal", "procedure,_shortened": "as §1"}, "[17]": {"biological_target": "Gal(b1-3)GalNAc(a1-3)[Fuc(a1-2)]Gal(b1-4)Glc", "procedure,_shortened": "as §1"}, "[18]": {"biological_target": "Gal(b1-3)GlcNAc(b1-2)Man(a1-3)[Gal(b1-3)GlcNAc(b1-2)Man(a1-6)]Man(b1-4)GlcNAc(b1-4)GlcNAc", "procedure,_shortened": "as §1"}, "[19]": {"biological_target": "Gal(b1-3)GlcNAc(b1-2)Man(a1-3)[Gal(b1-3)GlcNAc(b1-2)Man(a1-6)]Man(b1-4)GlcNAc(b1-4)[Fuc(a1-6)]GlcNAc", "procedure,_shortened": "as §1"}, "[20]": {"biological_target": "Gal(b1-3)GlcNAc(b1-3)Gal(b1-3)GlcNAc", "procedure,_shortened": "as §1"}, "[21]": {"biological_target": "Gal(b1-3)GlcNAc(b1-3)Gal(b1-4)GlcNAc(b1-2)[Gal(b1-3)GlcNAc(b1-3)Gal(b1-4)GlcNAc(b1-6)]Man(a1-6)[Gal(b1-3)GlcNAc(b1-3)Gal(b1-4)GlcNAc(b1-2)Man(a1-3)]Man(b1-4)GlcNAc(b1-4)[Fuc(a1-6)]GlcNAc", "procedure,_shortened": "as §1"}, "[22]": {"biological_target": "Gal(b1-3)[Fuc(a1-4)]GlcNAc(b1-3)Gal(b1-4)[Fuc(a1-3)]GlcNAc", "procedure,_shortened": "as §1"}, "[23]": {"biological_target": "Gal(b1-3)[Neu5Ac(b2-6)]GalNAc", "procedure,_shortened": "as §1"}, "[24]": {"biological_target": "Gal(b1-4)GlcNAc(b1-2)Man(a1-3)[Gal(b1-4)GlcNAc(b1-2)Man(a1-6)]Man(b1-4)GlcNAc(b1-4)[Fuc(a1-6)]GlcNAc", "procedure,_shortened": "as §1"}, "[25]": {"biological_target": "Gal(b1-4)GlcNAc(b1-2)[Gal(b1-4)GlcNAc(b1-4)]Man(a1-3)[Gal(b1-4)GlcNAc(b1-2)Man(a1-6)]Man(b1-4)GlcNAc(b1-4)GlcNAc", "procedure,_shortened": "as §1"}, "[26]": {"biological_target": "Gal(b1-4)GlcNAc(b1-3)Gal(b1-4)GlcNAc(b1-3)Gal(b1-4)GlcNAc(b1-3)Gal(b1-4)GlcNAc(b1-2)[Gal(b1-4)GlcNAc(b1-3)Gal(b1-4)GlcNAc(b1-3)Gal(b1-4)GlcNAc(b1-3)Gal(b1-4)GlcNAc(b1-6)]Man(a1-6)[Gal(b1-4)GlcNAc(b1-3)Gal(b1-4)GlcNAc(b1-3)Gal(b1-4)GlcNAc(b1-3)Gal(b1-4)GlcNAc(b1-2)Man(a1-3)]Man(b1-4)GlcNAc(b1-4)[Fuc(a1-6)]GlcNAc", "procedure,_shortened": "as §1"}, "[27]": {"biological_target": "Gal(b1-4)GlcNAc(b1-3)Gal(b1-4)[Fuc(a1-3)]GlcNAc(b1-3)Gal(b1-4)[Fuc(a1-3)]GlcNAc", "procedure,_shortened": "as §1"}}, "note": "Shown is part of a subset that was picked to be rich in the strongest signals.", "data": [{"binder": "B1", "values": [{"measurement": "glycan array binding signal (z-score)", "setting": "[1]", "result": -0.178}, {"measurement": "glycan array binding signal (z-score)", "setting": "[2]", "result": -0.168}, {"measurement": "glycan array binding signal (z-score)", "setting": "[3]", "result": -0.093}, {"measurement": "glycan array binding signal (z-score)", "setting": "[4]", "result": -0.182}, {"measurement": "glycan array binding signal (z-score)", "setting": "[5]", "result": -0.157}, {"measurement": "glycan array binding signal (z-score)", "setting": "[6]", "result": -0.144}, {"measurement": "glycan array binding signal (z-score)", "setting": "[7]", "result": 0.014}, {"measurement": "glycan array binding signal (z-score)", "setting": "[8]", "result": -0.023}, {"measurement": "glycan array binding signal (z-score)", "setting": "[9]", "result": -0.166}, {"measurement": "glycan array binding signal (z-score)", "setting": "[10]", "result": -0.122}, {"measurement": "glycan array binding signal (z-score)", "setting": "[11]", "result": -0.189}, {"measurement": "glycan array binding signal (z-score)", "setting": "[12]", "result": 0.532}, {"measurement": "glycan array binding signal (z-score)", "setting": "[13]", "result": -0.163}, {"measurement": "glycan array binding signal (z-score)", "setting": "[14]", "result": -0.138}, {"measurement": "glycan array binding signal (z-score)", "setting": "[15]", "result": 1}, {"measurement": "glycan array binding signal (z-score)", "setting": "[16]", "result": -0.147}, {"measurement": "glycan array binding signal (z-score)", "setting": "[17]", "result": -0.175}, {"measurement": "glycan array binding signal (z-score)", "setting": "[18]", "result": 0.069}, {"measurement": "glycan array binding signal (z-score)", "setting": "[19]", "result": -0.141}, {"measurement": "glycan array binding signal (z-score)", "setting": "[20]", "result": -0.13}, {"measurement": "glycan array binding signal (z-score)", "setting": "[21]", "result": 1.02}, {"measurement": "glycan array binding signal (z-score)", "setting": "[22]", "result": -0.151}, {"measurement": "glycan array binding signal (z-score)", "setting": "[23]", "result": -0.158}, {"measurement": "glycan array binding signal (z-score)", "setting": "[24]", "result": -0.15}, {"measurement": "glycan array binding signal (z-score)", "setting": "[25]", "result": -0.165}, {"measurement": "glycan array binding signal (z-score)", "setting": "[26]", "result": -0.125}, {"measurement": "glycan array binding signal (z-score)", "setting": "[27]", "result": -0.099}]}]}
